From PubChem
The list is not random: actives were taken first. Their share in the collection is about 6.5%.
Marburg entry inh – qHTS for inhibitors of binding or entry into cells for Marburg Virus; Marburg virus pseudotyped entry inhibition, cell reporter; Potency, µM (series often up to 37.8 µM), actives largely listed as inhibitors; 300,000 tested, 1.8% active; AID 540276, 2011; calls by dose curve; tested in HEK293 cells
FMDV inh – High Throughput Screening for Foot and Mouth Disease Virus Antivirals; FMDV antiviral cell-based qHTS; Potency, µM (titrated, usually from 57.9 µM), most hits filed as inhibitors; 410,000 tested, 1.2% active; calls by dose curve; tested in HEK293T cells; further: read-out not given here; nearly all actives have a fitted effect of over 45% in size
HCMV antiviral – qHTS Assay for inhibitors of the human cytomegalovirus (HCMV); 410,000 tested, 4.5% active; HFF cells, HCMV-luciferase reporter, 72 h; stronger effect = lower value; activity change, negative = inhibition, % at 57.5 µM; in the data active means activity change below about -60%; inconclusive means no clear call, values can overlap the other calls; inactive means above about -39%
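Screen run at 2 compound doses on HFFs infected with reporter HCMV, MOI 1 PFU/cell. Luciferase activity from cell lysates at 72 h post infection gave inhibition relative to buffer-only and Salinomycin wells.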
Vaccinia mCherry – qHTS for Stage-Specific Inhibitors of Vaccinia Orthopoxvirus: mCherry Reporter Primary qHTS | 310,000 tested, 0.63% active | Vaccinia virus mCherry reporter infection, fluorescence | Potency, µM (doses to about 36.5 µM), hits mostly inhibitors | AID 720579, 2013; calls by dose curve; tested in A549 cells; further: nearly all actives have a fitted effect of over 35% in size
Vaccinia Venus – qHTS for Stage-Specific Inhibitors of Vaccinia Orthopoxvirus: Venus Reporter Primary qHTS. AID 720580, 2013. 330,000 tested, 0.46% active. Potency, µM (series often up to 36.5 µM), most hits filed as inhibitors. Vaccinia virus Venus reporter expression, fluorescence; calls by dose curve; tested in A549 cells; further: nearly all actives have a fitted effect of over 30% in size
Lassa entry inh – qHTS for Inhibitors of binding or entry into cells for Lassa Virus; Lassa virus pseudotype entry inhibition, cell reporter; Potency, µM (titrated, usually from 37.9 µM), usual class: inhibitors; 300,000 tested, 1.2% active; calls by dose curve; tested in HEK293 cells; further: nearly all actives have a fitted effect of over 50% in size
Hits are given with their value; n = inactive; u = inconclusive; x = not tested or not shown.

SMILES | Marburg entry inh | FMDV inh | HCMV antiviral | Vaccinia mCherry | Vaccinia Venus | Lassa entry inh
Cc1ccc(CNc2nc(CN3CCN(C=O)CC3)nc3ccccc23)o1 | x | n | x | n | n | x
CC(C)SCCCOc1ccc(C(C)(C)C)cc1 | n | n | -86.1 | x | n | n
O=C(CN1CCN(C(=O)CNC(=O)c2ccc(-c3ccccc3)cc2)CC1)Nc1ccccc1Cl | x | 28.2µM | u | u | u | x
CNC(=S)Nc1ccc(C23CC4CC(CC(C4)C2)C3)cc1 | u | n | -98 | n | n | u
O=C(Nc1cccc(F)c1)N1CC[C@@]2(CCCN(C(=O)c3cnccn3)C2)C1 | x | n | x | x | x | x
O=C(c1csnn1)N1CCC2(CCCN(Cc3cc(C(F)(F)F)cc(C(F)(F)F)c3)C2)CC1 | x | n | x | x | x | x
CCCCC(=O)OCC(=O)N1N=C(c2c[nH]c3ccccc23)C(O)C1c1ccc(OC)cc1 (stereo not given) | x | n | -61 | x | x | x
O=C(O)c1cnn(-c2nc(-c3cccc(F)c3)cs2)c1C(F)(F)F | n | n | u | n | n | n
NC(=O)Cn1c(S(=O)(=O)Cc2ccccc2)nc2ccccc21 | n | n | n | n | n | n
CCn1c(=O)cc(OCC(=O)N2CCN(c3ccc(OC)cc3)CC2)c2ccccc21 | n | n | -95 | n | n | u
C=CCC12OC3(OC)CC1[C@H](C)[C@@H](c1ccccc1)C2[C@@]3(C)O (stereo not given in full) | n | x | x | x | x | x
S=c1[nH]nc(-c2ccncc2)n1/N=C/C(Cl)=C\c1ccccc1 | x | n | -87 | x | x | x
CC(C)CN(CCCNC(=O)c1cc(=O)[nH]c2ccc(S(=O)(=O)N3CCCCCC3)cc12)CC(C)C | x | n | n | n | n | n
Cc1ccc(-c2csc3ncnc(NCCC(=O)O)c23)cc1 | n | n | n | n | n | n
CC(=O)Nc1ccc(/C=N/NC(=O)c2cccc(S(=O)(=O)N3CCOCC3)c2)cc1 | u | n | -102 | n | n | n
CCOc1cc2[nH]c(=O)n(CCCCC(=O)N3CCN(c4ccccc4OC)CC3)c(=O)c2cc1OCC | x | n | n | n | n | n
CCCCCCCCCCCCCCCCCCN(CCCCCCCCCCCCCCCCCC)c1ccc(C=O)cc1 | x | x | x | n | n | x
Fc1cccc(/C=N/Nc2ccc3ccccc3n2)c1 | 6.31µM | n | n | n | n | u
Cc1csc2c(N3CCN(C(=O)c4ccc(C(C)(C)C)cc4)CC3)ncnc12 | x | n | -63 | x | x | x
COc1cccc(Cn2c(=O)c(-c3cccs3)nc3cnc(N(C)C)nc32)c1 | x | n | x | x | x | x
COc1cc(C(=O)Nc2nc(-c3ccc(Cl)cc3)c(C)s2)ccc1OCC(=O)Nc1ccc(F)cc1 | u | 28µM | n | n | n | 10µM
CCOc1ccc(N(C)S(=O)(=O)c2ccc(C)c(C(=O)N3CCN(Cc4ccc5c(c4)OCO5)CC3)c2)cc1 | n | 22µM | n | n | u | u
CC(=O)c1ccccc1NC(C(=O)NCc1ccccc1)C(C)C (stereo not given) | x | x | n | x | x | x
CCc1ccc(NC(=O)c2ccc(F)c(S(=O)(=O)N3CCN(c4cc(C)ccc4C)CC3)c2)cc1 | x | n | u | n | n | n
CCN(CC)C(=O)c1cccc(NC(=O)c2ccc3c(=O)n4c(nc3c2)CCC4)c1 | n | n | n | n | n | n
SMILES | Marburg entry inh | FMDV inh | HCMV antiviral | Vaccinia mCherry | Vaccinia Venus | Lassa entry inh
O=[N+]([O-])c1cc(S(=O)(=O)NCCN2CCOCC2)ccc1Sc1nnnn1-c1ccccc1 | 16µM | u | -89 | u | u | n
COc1ccc2[nH]c3c(C)c4ccncc4c(C)c3c2c1 | x | u | -76.9 | 7.08µM | 10µM | x
O=C1c2ccccc2C(=O)N1CCSc1nc2ccccc2c(=O)n1CCCN1CCOCC1 | n | n | n | n | n | n
CCOc1ccc2nc(SCC(=O)NC3CCCCC3)[nH]c2c1 | 10µM | n | u | n | n | n
CC(C)COc1ccc(-c2nnc(-c3ccco3)o2)cc1 | u | n | n | x | x | 7.3µM
COc1ccccc1-c1noc2nc(N(C)Cc3ccc(F)cc3)ccc12 | x | x | n | x | x | x
CCC(=O)N1CCc2cc(S(=O)(=O)N(CC)c3cccc(C)c3)ccc21 | n | n | n | n | n | u
CN(c1ccccc1)S(=O)(=O)c1cccc(NC(=O)CCNC(=O)c2ccc([N+](=O)[O-])cc2)c1 | n | 40µM | n | n | n | u
CCN1CCN(CCNC(=O)c2ccc3c(c2)N(Cc2ccc(F)cc2)C(=O)/C(=C/c2ccccc2)S3)CC1 | u | n | -80.9 | u | u | u
CCOc1ccccc1CN(Cc1ccco1)S(=O)(=O)c1ccc(-n2cnnn2)c(OC)c1 | u | n | -74 | u | u | u
COc1ccc(-c2nc(CSCC(=O)N3CCN(c4cccc(C)c4C)CC3)c(C)o2)cc1OC | x | 25.1µM | -93.3 | 11.2µM | 11.2µM | u
O=C(CCSc1nc2ccccc2s1)N/N=C/c1c(O)ccc2ccccc12 | u | n | -99 | x | x | u
